# Hits are enriched below; roughly 9% of the tested compounds scored in any of these assays.
# G9a block = qHTS Assay for Inhibitors of Histone Lysine Methyltransferase G9a. G9a H3K9 monomethylation, AlphaScreen, 2 h. Potency, µM (top dose mostly 102 µM), without a hit: at the top dose activity, negative = inhibition, hits mostly inhibitors. 350,000 tested, 8.8% active. AID 504332, 2011; note: % is set by controls: 0 for no effect and ±100 for the full control effect; nearly all actives have a fitted effect of over 75% in size
#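 G9a (20 nM) was preincubated 15 min with compound, then reacted 2 h at room temperature with 500 nM biotin-H3K9 peptide and 20 µM SAM. Monomethyl-H3K9 detected by AlphaScreen using anti-H3K9me1 antibody.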
# JMJD2A Tudor inh = qHTS Assay for Inhibitors of JMJD2A-Tudor Domain | Lysine-specific demethylase 4A (Homo sapiens), O75164 | AlphaScreen JMJD2A-Tudor / H3K4me3 peptide binding | Potency, µM (series often up to 114 µM), for inactives: top-dose activity change, negative = inhibition, actives largely listed as inhibitors | 390,000 tested, 4.4% active; note: % is set by controls: 0 for no effect and ±100 for the full control effect; nearly all actives have a fitted effect of over 50% in size
# PLK1 PBD block = qHTS for Inhibitors of PLK1-PDB (polo-like kinase 1 - polo-box domain): Primary Screen; Serine/threonine-protein kinase PLK1 (Homo sapiens), P53350; Plk1 PBD binding of FITC phosphopeptide, fluorescence polarization; Potency, µM, for the others: max response, negative = inhibition, most hits filed as inhibitors; 360,000 tested, 2.8% active; note: series mostly up to about 57 µM; % is set by controls: 0 for no effect and ±100 for the full control effect; nearly all actives have a fitted effect of over 65% in size
# ALOX12 inh = Primary qHTS assay for inhibitors of human arachidonate 12S-lipoxygenase (ALOX12): Round 2. Polyunsaturated fatty acid lipoxygenase ALOX12 (Homo sapiens), P18054. purified 12hLO, xylenol orange hydroperoxide absorbance. Potency, µM (series often up to 108 µM), inactives show top-dose activity change, negative = inhibition, most hits filed as inhibitors. 580,000 tested, 1.1% active. AID 1671190, 2021; note: % is set by controls: 0 for no effect and ±100 for the full control effect
# Target sequence (P18054 whole entry, looked up): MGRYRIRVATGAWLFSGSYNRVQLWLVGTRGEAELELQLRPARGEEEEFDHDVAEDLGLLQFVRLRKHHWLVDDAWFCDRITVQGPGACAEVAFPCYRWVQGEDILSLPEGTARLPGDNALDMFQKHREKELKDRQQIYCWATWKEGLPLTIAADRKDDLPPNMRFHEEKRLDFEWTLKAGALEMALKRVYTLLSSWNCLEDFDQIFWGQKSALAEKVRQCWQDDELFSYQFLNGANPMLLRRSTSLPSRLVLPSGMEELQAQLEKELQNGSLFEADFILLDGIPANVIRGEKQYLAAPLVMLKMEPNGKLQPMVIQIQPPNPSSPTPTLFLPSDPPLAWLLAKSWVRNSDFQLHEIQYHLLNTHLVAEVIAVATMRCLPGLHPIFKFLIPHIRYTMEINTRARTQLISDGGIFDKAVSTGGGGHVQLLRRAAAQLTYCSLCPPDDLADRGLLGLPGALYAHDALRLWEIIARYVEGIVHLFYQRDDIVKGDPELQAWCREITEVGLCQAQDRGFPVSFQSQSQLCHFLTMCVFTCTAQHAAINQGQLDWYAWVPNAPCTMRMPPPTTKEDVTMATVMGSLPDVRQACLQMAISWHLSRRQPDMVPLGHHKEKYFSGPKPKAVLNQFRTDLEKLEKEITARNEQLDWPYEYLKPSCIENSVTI
#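 Purified human 12hLO (150 nM final) in 25 mM Hepes, 0.01% Triton X-100, pH 7.0 was preincubated 15 min at room temperature with compound. Then 40 uM arachidonic acid was added, 30 min. Hydroperoxide was read by Fe-XO absorbance ratio 573/405 nm.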
# BAZ2B block = qHTS Assay for Inhibitors of BAZ2B | Bromodomain adjacent to zinc finger domain protein 2B (Homo sapiens), Q9UIF8 | Potency, µM (doses to about 114 µM), for inactives: top-dose activity change, negative = inhibition, actives largely listed as inhibitors | 360,000 tested, 4.4% active | AlphaScreen BAZ2B-H3K14Ac peptide displacement; note: % is set by controls: 0 for no effect and ±100 for the full control effect; nearly all actives have a fitted effect of over 60% in size
#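 AlphaScreen displacement of biotin-H3(5-23)K14Ac peptide (50 nM final) from BAZ2B (50 nM final) in PBS pH 7.4, 0.01% Tween-20; complex preformed 30 min RT, then compounds (top 110 uM) 30 min RT, beads 20 min dark.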
# HP1b chromo inh = HTS for Inhibitors of HP1-beta Chromodomain Interactions with Methylated Histone Tails. Chromobox protein homolog 1 (Homo sapiens), P83916. AlphaScreen HP1-beta / biotin-H3K9me3 peptide binding. Potency, µM (top dose mostly 114 µM), without a hit: top-dose activity change, negative = inhibition, usual class: inhibitors. 390,000 tested, 0.56% active; note: nearly all actives have a fitted effect of over 70% in size
#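 Compound inhibition of the preformed complex between 50 nM HP1-beta and 50 nM biotinylated H3K9me3 peptide was read by AlphaScreen. Buffer was PBS pH 7.4 with 0.01% Tween-20. Incubations ran 30 min at room temperature, with 10 ug/mL donor/acceptor beads.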
# Starred values were filed as active, the others as inactive; i = inactive; ? = inconclusive; . = not tested or not shown; [ ] = remark or other dose. Calls come from the whole dose curve; as a rule, active = well fitted curve in the direction sought with a large enough effect; inconclusive = small, poorly fitted or top-dose-only effect, or another doubt; inactive = no such curve, though single readings can be large; an effect the other way counts as inactive or inconclusive. Potency is the fitted concentration of half-maximal effect.
SMILES,G9a block,JMJD2A Tudor inh,PLK1 PBD block,ALOX12 inh,BAZ2B block,HP1b chromo inh
Cc1cc(/C=C2/C(=N)N3C(c4ccccc4)=CSC3=NC2=O)c(C)n1-c1ccc(Cl)cc1,.,-9.5%,-2.1%,21.6%,.,13.3%
COc1ccc(C(CC(=O)NCc2ccccc2)Sc2n[nH]c(-c3ccccc3)n2)cc1 (stereo not drawn),1.1%,-9.2%,1.0%,5.9%,3.7%,42.7%
CCc1ccc(-c2nc3c(c(SCc4ccccc4F)n2)Cc2c(CO)cnc(C)c2O3)cc1,-6.0%[59 µM],-30.0%,.,1.2%,-15.9%,9.0%
COC(=O)c1c(-c2ccccc2OC)sc2ccc(OC)cc12,9.4%[0.501 µM],41.4%,-0.9%,?,33.7%,82.7%
Cc1ccc(Nc2nnc(C(C)(C)C)c(=O)n2N)cc1,34.7%[59 µM],-16.0%,-7.2%,?,-4.3%,9.1%
Cc1ccc(S(=O)(=O)N2CCCc3nc(-c4ccc(Br)cc4)ccc32)cc1,.,.,.,-5.0%,.,.
CC(C)NC(=O)N1CC2ON=C(C(=O)N3CCN(c4ncccn4)CC3)C2C1 (stereo not drawn),.,.,.,-0.2%[6.33 µM],.,.
C#CCOCCOCCOCCNc1nc(N2CCN(C(=O)[C@H](CCC(=O)O)n3cc([C@@H](N)[C@H](C)CC)nn3)CC2)nc(N2CCN(C(=O)[C@H](CCC(=O)O)n3cc([C@@H](N)CCSC)nn3)CC2)n1,.,50.1µM*,-15.3%,-5.7%,.,49.2%
O=C(c1ccccc1Cl)N1CCC(c2nn(-c3ccc(Cl)cc3)c(=O)[nH]2)CC1,.,.,.,35.5µM*,.,.
c1csc(-n2nc3ccccc3n2)c1,13.4%,13.8%,-1.4%,-1.4%,13.8%,40.7%
CCn1c(=O)n(CC)c2cc(N3CCCC3)c(NC(=O)c3ccc(F)cc3)cc21,44.7µM*,-21.0%,-2.0%,29.0%,?,26.1%
CCCCN(C(=O)CCC(=O)O)C1CC(=O)N(c2ccc(OCCC)cc2)C1=O (stereo not drawn),-1.2%[12.7 µM],1.6%,0.7%,33.2%,-2.9%,17.5%
O=C(Nc1ccc(Cl)c(S(=O)(=O)N2CCCC2)c1)c1nn(CCO)c(=O)c2ccccc12,50.1µM*,-33.1%,-10.0%,3.7%,-28.9%,0.9%
COc1cc(/C=N/NC(=O)c2ccccc2)ccc1O,25.5%,1.4%,-0.7%,5.9%,1.5%,28.0%
Cc1cc2c(c(=O)n1CCN1CCOCC1)C(c1ccccc1F)C(C#N)=C(N)O2 (stereo not drawn),.,.,.,-17.6%,.,.
COc1cc2[nH]c(=S)nc(NC3CCCC3)c2cc1OC,31.6µM*,.,.,.,-35.0%,.
COc1ccc(C(=O)NCC(c2ccc(N(C)C)cc2)N2CCc3ccccc32)cc1 (stereo not drawn),10µM*,7.08µM*,.,-5.0%,8.91µM*,10µM*
Cn1nc(C(=O)Nc2ccc(S(=O)(=O)N3CCCCC3)cc2)c2ccccc2c1=O,?,-18.9%,-10.9%,-12.4%,-27.4%,13.7%
COc1ccc(-n2nc(C3CCN(Cc4ccncc4)CC3)[nH]c2=O)cc1,.,.,.,3.2%,.,.
Nc1ccc(S(N)(=O)=O)cc1[N+](=O)[O-],.,.,.,15.8%,.,.
CCCCN(C(=O)c1ccc(C)c(S(=O)(=O)N2CCOCC2)c1)c1c(N)n(CC(C)C)c(=O)[nH]c1=O,?,-13.8%,-10.6%,8.1%,13.1%,5.0%
CC(=O)NC(=O)NC1OC(=O)C(Cl)=C1Cl (stereo not drawn),39.8µM*,1.5%[57.1 µM],?,?,3.4%,36.1%
CC1(C)Cc2ccccc2/C(=C/C(=O)N2CCCCCC2)N1,35.5µM*,?,-13.8%,?,56.2µM*,0.0%
S=c1nc(C2CCCCC2)n(-c2ccccc2)[nH]1,3.55µM*,15.8µM*,-21.2%,?,-24.8%,38.5%
COc1ccc2[nH]cc(CCNc3cc(-c4cccnc4)ncn3)c2c1,8.1%[0.501 µM],.,.,31.6µM*,.,.
SMILES,G9a block,JMJD2A Tudor inh,PLK1 PBD block,ALOX12 inh,BAZ2B block,HP1b chromo inh
COc1ccc(/C=N/OCC(=O)OCC(=O)N(C)c2ccccc2)cc1,50.1µM*,-2.1%,1.1%,-18.7%,-2.5%,21.4%
C#CCOCCOCCOCCNc1nc(N2CCN(C(=O)[C@H](CCCCN)n3cc(C(N)CO)nn3)CC2)nc(N2CCN(C(=O)[C@H](CCC(=O)O)n3cc(C(N)Cc4ccc(O)cc4)nn3)CC2)n1 (stereo partly drawn),?,.,.,.,17.8µM*,.
COc1ccc(C(=O)N(Cc2ccc(N(C)C)cc2)CC2CCCO2)cc1 (stereo not drawn),11.2µM*,?,.,-24.3%,?,21.5%
COc1ccc(OC)c(C2=NS(=O)(=O)N(C)C(C(=O)Nc3cccc(C(C)=O)c3)=C2)c1,44.7µM*,15.8µM*,18.9µM*,-16.7%,?,-11.2%
O=C(COc1ccc(Br)cc1)Nc1ccncc1,22.6%,-2.4%,-3.9%,-2.7%,7.4%,34.5%
COc1ccc(C(=O)Oc2c(OC)cc(C(=S)N3CCOCC3)cc2OC)cc1,44.7µM*,-18.3%,-7.8%,2.5%,-29.6%,15.0%
Cc1cc(-c2nnc(SCC(=O)Nc3nccs3)o2)no1,36.3%[12.7 µM],39.8µM*,-13.7%,-9.4%,20µM*,24.0%
O=C(NC1CCCC1)c1ccc2ncsc2c1,.,.,.,5.6%,.,.
CCc1cccc(OCCOCCN2CCCC2)c1,10µM*,10µM*,-2.1%,?,79.4µM*,?
Nc1c(C(=O)c2ccc(F)cc2)sc(Nc2ccccc2F)c1S(=O)(=O)c1ccc(Br)cc1,-5.8%[59 µM],-35.1%,.,-16.4%,?,4.2%[57 µM]
Cc1ccc(Nc2nc(CSc3nnc(-c4cccnc4)n3-c3ccccc3F)cs2)cc1,?,?,-10.6%,-7.2%,?,19.9%
C=CCOc1ccc2ccccc2c1CNn1cn[nH]c1=S,.,?,-5.2%,?,-9.5%,30.7%
O=c1cc(-c2ccc(O)c(O)c2)oc2cc(O[C@@H]3O[C@H](CO)[C@@H](O)[C@H](O)[C@H]3O)cc(O)c12,.,12.6µM*,-5.5%,4.6%,.,5.0%
CCC1(C)OC(=O)N(CCCn2ccnc2C)C1(C)O (stereo not drawn),5.8%,-5.3%,-7.7%,0.0%,3.4%,40.7%
Cc1ccccc1Cc1c(C)nc2nc(SCC(=O)NCCCN3CCCC3)nn2c1C,?,-23.6%,-4.7%,-13.1%,-32.3%,1.4%
O=C(N/N=C/c1ccc(O)c(O)c1O)/C(=C/c1ccc([N+](=O)[O-])cc1)NC(=O)c1ccccc1,1.58µM*,31.6µM*,9.47µM*,?,?,25.1µM*
CCOC(=O)c1sc(=S)n(-c2ccc(C)cc2)c1SC,-11.1%[59 µM],-23.0%,-16.1%,-3.3%,9.5%,8.4%
CN(C(=O)c1ccco1)c1nc(-c2ccccc2)cs1,10.9%[59 µM],-7.9%,0.3%,0.0%,-33.0%,117.7%

# Screening data deposited in PubChem by National Center for Advancing Translational Sciences (NCATS).
